Experimental data from PubChem BioAssay.
Calls of active or inactive are those of the source.

How the values were obtained:
Albumin (Bos taurus) = Albumin (Bos taurus) (UniProt P02769); experiment: compounds binding labelled BSA control protein – biochemical, small-molecule microarray, Alexa647 label, 635/667 nm fluorescence, artefact control for SMM control protein annotation, profiling panel (AID 1118); conditions: BSA-A647 binding, fluorescence 635 nm, higher = more signal;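 note: score merges 667 nm emission intensity and signal-to-noise per printed compound spot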
[1] = probe aXIP binding to arrayed compounds – biochemical, NeuroSMM set, 635/667 nm fluorescence, primary screen (AID 1119); conditions: small-molecule microarray, higher = more signal, called active from +8 up or from −8 down;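 note: probe is the protein aXip251-270 applied at 1 µg/mL to compound-printed slides; binding of probe to printed compounds measured as 667 nm fluorescence plus signal to noise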
[2] = probe aNOTCH3 binding on compound microarray – biochemical, small-molecule microarray, 635/667 nm fluorescence, primary screen (AID 1120); conditions: higher = more signal;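 note: probe is a biotin-tagged antibody raised against NOTCH3 rather than NOTCH3 protein; score merges spot fluorescence near 667 nm with spot signal to noise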
[3] = probe aNOTCH2 binding on compound microarray – biochemical, small-molecule microarray, 635/667 nm fluorescence, primary screen (AID 1121); conditions: higher = more signal;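 note: score merges feature fluorescence read at 667 nm with its signal to noise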
[4] = target: Carbonic anhydrase 2 (Homo sapiens) (UniProt P00918); experiment: compounds binding carbonic anhydrase 2 – biochemical, small-molecule microarray, Alexa647-labelled CAII, profiling panel (AID 1122); conditions: CAII-A647 binding fluorescence, higher = more signal
[5] = COS7 lysate on small-molecule microarray, probe aHis, 635 nm (AID 1123); conditions: COS7 cell lysate, fluorescence, higher = more signal;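 note: z-score combines 667nm fluorescence intensity with signal-to-noise per printed compound spot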
[6] = probe aLAP1 signal on lysate-treated microarray – cell lysate, small-molecule microarray, COS7 lysate, primary screen (AID 1124); conditions: probe aLAP1, fluorescence, higher = more signal;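 note: lysate comes from COS7 cells expressing LAP1 and is applied at 0.3 µg/mL; score merges spot fluorescence near 667 nm with signal-to-noise over triplicate slides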
Sam68 (KHDRBS1) = experiment: compounds binding KHDRBS1 protein – biochemical, small-molecule microarray, 635 nm fluorescence, primary screen (AID 1125); conditions: higher = more signal;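 note: score merges 667 nm channel intensity with signal to noise over triplicate slides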
[7] = system: Chordin-like protein 2 (CHRDL2); experiment: compounds binding chordin-like 2 – biochemical, small-molecule microarray, 635 nm fluorescence, primary screen (AID 1126); conditions: fluorescence 635 nm, higher = more signal;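 note: printed compound slides probed with Chrdl2 protein at 4 µg/mL for 1 h at 4 C; score merges 667 nm emission intensity with signal to noise over three replicate slides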
[8] = target: Concanavalin-A (Canavalia ensiformis) (UniProt P02866); experiment: compounds binding concanavalin A lectin – biochemical, small-molecule microarray, Alexa647 label, 635 nm, artefact control for SMM control protein annotation, primary screen (AID 1127); conditions: ConA-A647 binding fluorescence, higher = more signal;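 note: z combines 667 nm emission intensity with signal-to-noise across three replicate slides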
[9] = compounds binding Alexa647 anti-His antibody – biochemical, small-molecule microarray, 635 nm fluorescence, artefact control for SMM control protein annotation, primary screen (AID 1128); conditions: higher = more signal;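 note: score merges feature fluorescence with signal-to-noise for each printed compound spot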
[10] = system: Human papillomavirus type 1a E7 protein (residues 1-88); experiment: HPV1a E7 small-molecule binders, primary screen, biochemical, small-molecule microarray, residues 1-88, 635 nm (AID 1129); conditions: small-molecule microarray binding, fluorescence 635 nm; higher = more signal
[11] = target: Focal adhesion kinase 1 (Homo sapiens) (UniProt Q05397); experiment: PTK2 protein binding on printed compound slides – biochemical, small-molecule microarray, 635/667 nm fluorescence, BSA, DTT, primary screen (AID 1130); conditions: 635 nm fluorescence, higher = more signal;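 note: composite of spot emission at 667 nm and signal to noise over triplicate slides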
[12] = system: Fibrinogen (Alexa647-labelled); experiment: Alexa647-fibrinogen binding to printed small molecules – biochemical, small-molecule microarray, 635/667 nm fluorescence, artefact control for SMM control-protein annotation, profiling panel (AID 1131); conditions: fibrinogen-A647 binding fluorescence, higher = more signal;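 note: z-score merges 667 nm fluorescence with per-spot signal-to-noise over triplicate slides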
[13] = target: Follistatin (Homo sapiens) (UniProt P19883); experiment: FST protein binding to printed compounds – biochemical, small-molecule microarray, 635/667 nm fluorescence, primary screen (AID 1132); conditions: 635 nm fluorescence, higher = more signal
[14] = target: Fibroblast growth factor 2 (Homo sapiens) (UniProt P09038); experiment: basic fibroblast growth factor binding to printed compounds – biochemical, small-molecule microarray, 635/667 nm fluorescence, primary screen (AID 1133); conditions: FGF2, fluorescence 635/667, higher = more signal
[15] = JC-1 mitochondrial potential readout, lung cancer cells – cell-based, A549, JC-1 fluorescence, basal, 24 h, 100 nL, profiling panel (AID 1138); conditions: higher = more signal;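 note: A549 lung adenocarcinoma cells under basal conditions with no added stimulus; test concentration not given here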
Lefty1 = Lefty1 protein binding to printed compounds – biochemical, small-molecule microarray, 635/667 nm fluorescence, primary screen (AID 1139); conditions: fluorescence 635/667, higher = more signal
[16] = system: wheat germ agglutinin (Triticum aestivum), Alexa647-labelled; experiment: Alexa647-WGA lectin binding to printed small molecules – biochemical, small-molecule microarray, 635/667 nm fluorescence, artefact control for SMM control-protein annotation, profiling panel (AID 1140); conditions: WGA-A647 binding, 635 nm fluorescence, higher = more signal;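 note: score merges 667 nm feature emission with signal to noise over triplicate slides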
[17] = target: Luciferin 4-monooxygenase (Photinus pyralis) (UniProt P08659); experiment: inhibition of purified Photinus pyralis luciferase – biochemical, luminescence, purified enzyme, 2006 set, primary screen (AID 1141); conditions: purified firefly luciferase, SteadyGlo luminescence, 30 min; higher = more signal, called active from +8 up or from −8 down;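 note: cell-free assay with purified firefly luciferase at 100 ng per well in PBS; test concentration not given here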
Luciferin 4-monooxygenase (Photinus pyralis), sequence (P08659 whole entry, looked up): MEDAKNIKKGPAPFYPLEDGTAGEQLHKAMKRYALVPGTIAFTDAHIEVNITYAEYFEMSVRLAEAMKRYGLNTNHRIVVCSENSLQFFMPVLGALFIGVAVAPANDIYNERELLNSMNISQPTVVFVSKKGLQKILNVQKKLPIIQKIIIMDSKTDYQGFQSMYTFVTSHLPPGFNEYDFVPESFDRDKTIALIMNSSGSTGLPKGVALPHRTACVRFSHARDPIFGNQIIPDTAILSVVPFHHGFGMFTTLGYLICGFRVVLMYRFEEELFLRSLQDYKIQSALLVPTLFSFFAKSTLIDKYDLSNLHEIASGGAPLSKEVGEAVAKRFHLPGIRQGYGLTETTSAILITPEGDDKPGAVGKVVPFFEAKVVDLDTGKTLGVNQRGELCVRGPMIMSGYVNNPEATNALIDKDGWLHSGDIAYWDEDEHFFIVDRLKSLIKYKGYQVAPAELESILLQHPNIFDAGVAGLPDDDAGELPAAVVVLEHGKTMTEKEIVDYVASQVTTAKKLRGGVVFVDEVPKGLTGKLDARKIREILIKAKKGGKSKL

Focal adhesion kinase 1 (Homo sapiens), sequence (Q05397 whole entry, looked up): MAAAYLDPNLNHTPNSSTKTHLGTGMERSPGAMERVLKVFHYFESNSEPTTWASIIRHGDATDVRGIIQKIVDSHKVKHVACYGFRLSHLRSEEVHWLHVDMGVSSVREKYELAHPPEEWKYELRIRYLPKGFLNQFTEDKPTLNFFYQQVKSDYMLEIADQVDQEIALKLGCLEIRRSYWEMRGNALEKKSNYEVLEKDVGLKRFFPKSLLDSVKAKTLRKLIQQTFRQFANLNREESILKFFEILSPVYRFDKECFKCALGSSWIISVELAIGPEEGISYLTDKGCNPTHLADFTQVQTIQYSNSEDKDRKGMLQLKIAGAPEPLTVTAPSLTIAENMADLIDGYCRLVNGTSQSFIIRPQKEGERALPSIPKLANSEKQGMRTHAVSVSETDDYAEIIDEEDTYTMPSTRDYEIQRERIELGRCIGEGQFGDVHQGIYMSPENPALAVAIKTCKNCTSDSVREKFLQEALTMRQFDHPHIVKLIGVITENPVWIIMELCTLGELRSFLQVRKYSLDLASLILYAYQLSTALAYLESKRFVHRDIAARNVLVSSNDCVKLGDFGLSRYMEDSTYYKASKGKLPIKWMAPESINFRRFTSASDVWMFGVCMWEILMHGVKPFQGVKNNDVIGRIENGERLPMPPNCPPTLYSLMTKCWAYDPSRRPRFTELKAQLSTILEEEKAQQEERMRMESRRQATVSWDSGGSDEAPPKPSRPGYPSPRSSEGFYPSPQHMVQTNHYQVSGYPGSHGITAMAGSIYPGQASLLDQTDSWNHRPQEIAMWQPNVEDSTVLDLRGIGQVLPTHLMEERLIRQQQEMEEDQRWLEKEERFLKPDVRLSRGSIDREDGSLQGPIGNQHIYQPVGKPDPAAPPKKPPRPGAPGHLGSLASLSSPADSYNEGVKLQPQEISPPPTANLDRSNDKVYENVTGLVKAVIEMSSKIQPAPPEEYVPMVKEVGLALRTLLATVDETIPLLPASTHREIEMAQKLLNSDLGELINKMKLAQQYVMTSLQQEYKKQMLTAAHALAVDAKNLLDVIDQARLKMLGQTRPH
Follistatin (Homo sapiens), sequence (P19883 whole entry, looked up): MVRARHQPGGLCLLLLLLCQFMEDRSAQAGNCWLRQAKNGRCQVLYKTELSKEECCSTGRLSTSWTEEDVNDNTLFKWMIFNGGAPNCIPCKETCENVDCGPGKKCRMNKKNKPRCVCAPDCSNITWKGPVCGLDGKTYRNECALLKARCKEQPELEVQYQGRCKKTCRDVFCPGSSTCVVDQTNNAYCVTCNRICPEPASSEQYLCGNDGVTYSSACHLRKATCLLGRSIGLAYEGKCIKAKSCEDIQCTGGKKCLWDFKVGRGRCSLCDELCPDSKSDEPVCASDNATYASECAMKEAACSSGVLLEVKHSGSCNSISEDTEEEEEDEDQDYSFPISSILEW
Concanavalin-A (Canavalia ensiformis), sequence (P02866 whole entry, looked up): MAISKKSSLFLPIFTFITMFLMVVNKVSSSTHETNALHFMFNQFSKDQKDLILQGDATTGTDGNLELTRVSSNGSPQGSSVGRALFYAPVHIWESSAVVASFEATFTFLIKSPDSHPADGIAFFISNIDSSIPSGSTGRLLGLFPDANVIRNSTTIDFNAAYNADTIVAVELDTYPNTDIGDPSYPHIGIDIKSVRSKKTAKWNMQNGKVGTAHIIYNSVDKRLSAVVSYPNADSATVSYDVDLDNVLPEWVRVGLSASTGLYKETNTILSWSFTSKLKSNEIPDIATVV
Albumin (Bos taurus), sequence (P02769 whole entry, looked up): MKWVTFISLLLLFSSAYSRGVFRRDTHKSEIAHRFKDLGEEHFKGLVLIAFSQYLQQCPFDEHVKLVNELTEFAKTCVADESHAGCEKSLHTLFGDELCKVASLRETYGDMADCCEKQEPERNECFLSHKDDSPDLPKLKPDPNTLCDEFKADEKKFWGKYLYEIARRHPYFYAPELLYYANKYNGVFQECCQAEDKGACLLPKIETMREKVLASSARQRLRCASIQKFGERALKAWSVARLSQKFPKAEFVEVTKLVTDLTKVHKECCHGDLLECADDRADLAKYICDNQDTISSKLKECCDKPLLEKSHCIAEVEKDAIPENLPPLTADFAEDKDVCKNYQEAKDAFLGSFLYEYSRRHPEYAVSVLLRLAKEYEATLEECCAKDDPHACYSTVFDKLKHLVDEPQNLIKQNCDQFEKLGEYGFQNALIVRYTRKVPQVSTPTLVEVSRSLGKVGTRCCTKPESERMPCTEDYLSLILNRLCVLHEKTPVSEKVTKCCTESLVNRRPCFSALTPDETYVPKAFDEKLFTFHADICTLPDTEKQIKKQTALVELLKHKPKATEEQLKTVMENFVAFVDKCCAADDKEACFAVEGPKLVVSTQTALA
Fibroblast growth factor 2 (Homo sapiens), sequence (P09038 whole entry, looked up): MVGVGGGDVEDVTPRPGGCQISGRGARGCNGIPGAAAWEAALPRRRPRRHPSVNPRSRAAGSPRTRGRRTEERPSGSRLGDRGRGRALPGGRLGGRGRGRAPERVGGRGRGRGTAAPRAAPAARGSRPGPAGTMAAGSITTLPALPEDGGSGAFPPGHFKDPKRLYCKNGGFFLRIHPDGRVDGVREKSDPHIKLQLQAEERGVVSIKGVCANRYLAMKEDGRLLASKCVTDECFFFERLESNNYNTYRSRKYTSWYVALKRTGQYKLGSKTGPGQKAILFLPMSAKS

Structure (SMILES) | composite z-score (Albumin (Bos taurus)) | composite Z-score [1] | composite z-score [2] | composite z-score [3] | composite z-score [4] | composite z-score [5] | composite z-score [6] | composite z-score (Sam68 (KHDRBS1)) | composite z-score [7] | composite z-score [8] | composite z-score [9] | composite z-score [10] | composite z-score [11] | composite z-score [12] | composite z-score [13] | composite z-score [14] | z-score [15] | composite z-score (Lefty1) | composite z-score [16] | z-score [17]
Cc1ccc(S[C@]2(C(=O)NCCN3CCOCC3)CC(=O)N(Cc3ccccc3Cl)[C@@H]2c2ccc(CO)cc2I)cc1 | 0.243 | 0.555 (inactive) | 0.0226 | 0.584 | 0.805 | 2.75 | 1.49 | 0.653 | -0.35 | -0.763 | -0.882 | -0.227 | 1.09 | -0.646 | -0.349 | 0.388 | 1.08 | -1.57 | 0.498 | -0.43 (inactive)
CC(C)(C)OC(=O)CC[C@@]1(C(=O)NCC(O)CO)N=C(c2ccc(OCCCO)cc2)O[C@@H]1c1ccccc1CN=[N+]=[N-] (stereo not given in full) | 0.347 | -0.0662 (inactive) | 0.0297 | 0.124 | 0.836 | 1.34 | 0.398 | 0.941 | 0.333 | 0.922 | 1.41 | 0.98 | 0.426 | 0.91 | 0.716 | 0.337 | 0.404 | -0.0839 | 0.299 | -1.78 (inactive)
CCCC=C(CCC)[C@@H](NC(=O)c1cccs1)c1ccc(C(=O)OC)cc1 | -0.0481 | 0.0599 (inactive) | 1.29 | 0.728 | 0.0222 | 0.0362 | -0.0022 | -0.411 | 0.513 | 0.588 | 0.196 | 0.741 | 0.205 | 0.686 | 0.816 | 1.13 | 0.733 | -0.223 | -0.119 | 2.23 (inactive)
COC(=O)C(CC#Cc1ccc2c(c1)[C@]1(C(=O)N2)[C@H](c2ccc(O)cc2)N2[C@H](c3ccccc3)[C@H](c3ccccc3)OC(=O)[C@H]2[C@@H]1C(=O)NC[C@H](O)c1ccccc1)C(=O)OC | 0.0841 | 0.564 (inactive) | 0.0948 | -0.0956 | 0.553 | 1.22 | 1.2 | 1.24 | 0.294 | 0.517 | 0.509 | 0.779 | 0.408 | 0.733 | 1.21 | 0.551 | -0.97 | 0.685 | 0.9 | 0.314 (inactive)
COc1cccc(C)c1NC(=O)O[C@H]1[C@H](OC(=O)Nc2ccc3c(c2)OCO3)[C@@H](OC(=O)Nc2ccc3c(c2)OCO3)[C@@H](OC)O[C@@H]1CO | 0.48 | 0.525 (inactive) | 0.508 | -0.0714 | 0.43 | 2.53 | 1.29 | 1.29 | 0.492 | 0.66 | 0.4 | 1.25 | 1.09 | 0.988 | 1.28 | 0.887 | -0.588 | 1.28 | 1.15 | -5.18 (inactive)
COC(=O)[C@@H]1N=C(c2ccc(OCCCO)cc2)O[C@@H]1C | -0.867 | -0.385 (inactive) | 0.0893 | -0.082 | -0.153 | -0.223 | 0.905 | 0.973 | -0.155 | 0.0255 | 0.217 | 0.0927 | 0.517 | -0.323 | 1.17 | 0.936 | 0.669 | 0.516 | -0.257 | -13.8 (active)
